The values below come from ChEMBL document CHEMBL1961873, “Compounds: GSK PKIS; Assays: Nanosyn kinase panel” (2012).

In assay [1] the target is Tyrosine-protein kinase CSK (Homo sapiens) (UniProt P41240). The settings on record: at 1 µM.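 Also: each value is an averaged inhibition reading.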
Assay [2] concerns the target T1, Discoidin domain-containing receptor 2 (Homo sapiens) (UniProt Q16832).
T1 sequence (whole entry): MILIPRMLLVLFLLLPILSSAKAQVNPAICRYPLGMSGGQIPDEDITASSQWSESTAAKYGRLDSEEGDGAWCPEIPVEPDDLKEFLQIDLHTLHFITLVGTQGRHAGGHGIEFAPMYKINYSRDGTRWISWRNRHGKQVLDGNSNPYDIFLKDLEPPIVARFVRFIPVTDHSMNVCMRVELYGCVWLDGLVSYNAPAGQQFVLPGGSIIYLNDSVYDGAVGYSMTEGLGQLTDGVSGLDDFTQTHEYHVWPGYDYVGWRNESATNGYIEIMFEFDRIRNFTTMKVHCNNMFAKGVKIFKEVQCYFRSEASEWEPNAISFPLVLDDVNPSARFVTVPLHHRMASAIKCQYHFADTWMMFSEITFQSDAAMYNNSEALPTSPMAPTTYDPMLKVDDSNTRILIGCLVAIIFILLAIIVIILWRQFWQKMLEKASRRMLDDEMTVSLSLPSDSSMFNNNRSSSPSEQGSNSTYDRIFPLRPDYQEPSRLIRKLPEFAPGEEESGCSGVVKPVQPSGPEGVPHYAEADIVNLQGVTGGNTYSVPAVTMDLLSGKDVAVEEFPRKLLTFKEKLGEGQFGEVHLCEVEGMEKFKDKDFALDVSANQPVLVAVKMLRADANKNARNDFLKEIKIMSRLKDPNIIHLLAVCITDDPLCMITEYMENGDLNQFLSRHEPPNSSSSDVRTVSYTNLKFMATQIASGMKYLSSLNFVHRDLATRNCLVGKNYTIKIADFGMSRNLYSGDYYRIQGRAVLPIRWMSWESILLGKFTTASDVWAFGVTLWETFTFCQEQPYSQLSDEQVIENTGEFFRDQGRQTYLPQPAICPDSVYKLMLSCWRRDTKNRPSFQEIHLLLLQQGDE
To be noted: at 0.1 µM.

The target of assay [3] is T1, Discoidin domain-containing receptor 2 (Homo sapiens). To be noted: at 1 µM.
The target of assay [4] is Epidermal growth factor receptor (Homo sapiens) (UniProt P00533). The settings on record: at 0.1 µM.
Assay [5] has the same target. The settings on record: at 1 µM.
In assay [6] the test system is Epidermal growth factor receptor (Homo sapiens), P00533 [L858R]. The settings on record: at 0.1 µM.
The test system is the same in assay [7]. To be noted: at 1 µM.
Assay [8] relates to Epidermal growth factor receptor (Homo sapiens), P00533 [L861Q]. To be noted: at 0.1 µM.
Sequence of Epidermal growth factor receptor (Homo sapiens), P00533 [L861Q] (P00533 whole entry L861Q): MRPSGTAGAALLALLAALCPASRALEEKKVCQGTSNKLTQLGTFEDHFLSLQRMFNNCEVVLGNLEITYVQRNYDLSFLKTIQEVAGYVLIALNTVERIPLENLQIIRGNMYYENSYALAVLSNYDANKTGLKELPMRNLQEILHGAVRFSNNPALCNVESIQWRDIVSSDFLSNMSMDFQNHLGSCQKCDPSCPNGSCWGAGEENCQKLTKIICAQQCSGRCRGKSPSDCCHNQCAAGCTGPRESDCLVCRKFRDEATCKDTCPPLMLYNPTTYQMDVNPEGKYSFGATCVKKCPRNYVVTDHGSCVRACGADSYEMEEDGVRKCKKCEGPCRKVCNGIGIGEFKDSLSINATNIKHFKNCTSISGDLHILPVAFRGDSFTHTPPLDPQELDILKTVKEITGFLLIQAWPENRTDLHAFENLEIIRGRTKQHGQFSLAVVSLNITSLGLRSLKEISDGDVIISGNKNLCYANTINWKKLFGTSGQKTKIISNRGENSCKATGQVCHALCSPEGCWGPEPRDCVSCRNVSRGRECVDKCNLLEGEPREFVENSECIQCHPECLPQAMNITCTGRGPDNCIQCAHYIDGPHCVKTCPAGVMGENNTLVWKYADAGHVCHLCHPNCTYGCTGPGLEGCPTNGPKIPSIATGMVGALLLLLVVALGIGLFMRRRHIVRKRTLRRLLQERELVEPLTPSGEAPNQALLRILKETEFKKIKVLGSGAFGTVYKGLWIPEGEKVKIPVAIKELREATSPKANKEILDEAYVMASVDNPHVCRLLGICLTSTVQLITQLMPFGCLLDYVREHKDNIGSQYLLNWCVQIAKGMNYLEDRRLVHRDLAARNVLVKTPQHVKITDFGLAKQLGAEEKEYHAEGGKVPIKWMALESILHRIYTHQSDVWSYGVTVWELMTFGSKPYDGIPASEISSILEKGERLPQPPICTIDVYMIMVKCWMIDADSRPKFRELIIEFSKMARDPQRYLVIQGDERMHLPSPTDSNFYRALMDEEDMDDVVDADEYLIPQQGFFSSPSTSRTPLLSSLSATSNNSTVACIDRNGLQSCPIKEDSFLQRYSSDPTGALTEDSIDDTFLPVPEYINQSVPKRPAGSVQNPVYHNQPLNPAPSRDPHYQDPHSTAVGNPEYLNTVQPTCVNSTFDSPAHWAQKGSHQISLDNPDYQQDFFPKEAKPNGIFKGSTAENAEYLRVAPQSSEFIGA
For assay [9] the test system is unchanged. The settings on record: at 1 µM.
Assay [10] has as its system Epidermal growth factor receptor (Homo sapiens), P00533 [T790M]. The settings on record: at 0.1 µM.
The test system is the same in assay [11]. To be noted: at 1 µM.
Assay [12] deals with Epidermal growth factor receptor (Homo sapiens), P00533 [L858R,T790M]. The settings on record: at 0.1 µM.
Sequence of Epidermal growth factor receptor (Homo sapiens), P00533 [L858R,T790M] (P00533 whole entry T790M/L858R, looked up): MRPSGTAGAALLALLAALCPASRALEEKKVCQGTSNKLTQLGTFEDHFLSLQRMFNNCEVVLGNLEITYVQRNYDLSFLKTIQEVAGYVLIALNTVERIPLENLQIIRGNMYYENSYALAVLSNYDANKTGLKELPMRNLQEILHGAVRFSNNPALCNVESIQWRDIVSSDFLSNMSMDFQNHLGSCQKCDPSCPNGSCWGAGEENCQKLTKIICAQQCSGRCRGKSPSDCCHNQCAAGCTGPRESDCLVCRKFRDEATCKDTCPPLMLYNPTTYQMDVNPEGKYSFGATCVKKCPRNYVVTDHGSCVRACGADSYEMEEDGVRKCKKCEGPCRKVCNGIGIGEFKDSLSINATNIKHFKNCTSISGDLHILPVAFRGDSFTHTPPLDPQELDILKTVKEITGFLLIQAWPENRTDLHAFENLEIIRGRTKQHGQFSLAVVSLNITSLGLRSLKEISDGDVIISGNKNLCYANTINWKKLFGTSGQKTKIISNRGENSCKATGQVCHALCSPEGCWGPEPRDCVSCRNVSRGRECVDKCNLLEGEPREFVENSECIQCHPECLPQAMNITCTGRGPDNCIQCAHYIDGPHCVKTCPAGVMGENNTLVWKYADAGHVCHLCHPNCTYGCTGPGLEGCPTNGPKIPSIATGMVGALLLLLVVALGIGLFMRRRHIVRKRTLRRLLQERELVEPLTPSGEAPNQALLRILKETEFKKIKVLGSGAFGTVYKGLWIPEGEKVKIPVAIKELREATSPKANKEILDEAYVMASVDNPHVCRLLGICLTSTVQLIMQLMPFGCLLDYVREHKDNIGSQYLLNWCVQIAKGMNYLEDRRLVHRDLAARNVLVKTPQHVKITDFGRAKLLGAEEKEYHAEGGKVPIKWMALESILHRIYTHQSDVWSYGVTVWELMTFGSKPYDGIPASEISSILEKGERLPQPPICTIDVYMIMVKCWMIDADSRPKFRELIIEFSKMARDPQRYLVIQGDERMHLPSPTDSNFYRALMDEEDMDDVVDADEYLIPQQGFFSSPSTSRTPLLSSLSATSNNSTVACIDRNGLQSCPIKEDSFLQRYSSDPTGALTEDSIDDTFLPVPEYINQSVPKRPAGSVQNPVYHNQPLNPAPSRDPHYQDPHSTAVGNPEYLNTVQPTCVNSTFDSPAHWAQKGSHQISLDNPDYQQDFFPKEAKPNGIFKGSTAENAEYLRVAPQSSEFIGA
Assay [13] shares this test system. To be noted: at 1 µM.
In assay [14] the target is Ephrin type-A receptor 2 (Homo sapiens) (UniProt P29317). To be noted: at 0.1 µM.
Sequence of Ephrin type-A receptor 2 (Homo sapiens) (P29317 whole entry): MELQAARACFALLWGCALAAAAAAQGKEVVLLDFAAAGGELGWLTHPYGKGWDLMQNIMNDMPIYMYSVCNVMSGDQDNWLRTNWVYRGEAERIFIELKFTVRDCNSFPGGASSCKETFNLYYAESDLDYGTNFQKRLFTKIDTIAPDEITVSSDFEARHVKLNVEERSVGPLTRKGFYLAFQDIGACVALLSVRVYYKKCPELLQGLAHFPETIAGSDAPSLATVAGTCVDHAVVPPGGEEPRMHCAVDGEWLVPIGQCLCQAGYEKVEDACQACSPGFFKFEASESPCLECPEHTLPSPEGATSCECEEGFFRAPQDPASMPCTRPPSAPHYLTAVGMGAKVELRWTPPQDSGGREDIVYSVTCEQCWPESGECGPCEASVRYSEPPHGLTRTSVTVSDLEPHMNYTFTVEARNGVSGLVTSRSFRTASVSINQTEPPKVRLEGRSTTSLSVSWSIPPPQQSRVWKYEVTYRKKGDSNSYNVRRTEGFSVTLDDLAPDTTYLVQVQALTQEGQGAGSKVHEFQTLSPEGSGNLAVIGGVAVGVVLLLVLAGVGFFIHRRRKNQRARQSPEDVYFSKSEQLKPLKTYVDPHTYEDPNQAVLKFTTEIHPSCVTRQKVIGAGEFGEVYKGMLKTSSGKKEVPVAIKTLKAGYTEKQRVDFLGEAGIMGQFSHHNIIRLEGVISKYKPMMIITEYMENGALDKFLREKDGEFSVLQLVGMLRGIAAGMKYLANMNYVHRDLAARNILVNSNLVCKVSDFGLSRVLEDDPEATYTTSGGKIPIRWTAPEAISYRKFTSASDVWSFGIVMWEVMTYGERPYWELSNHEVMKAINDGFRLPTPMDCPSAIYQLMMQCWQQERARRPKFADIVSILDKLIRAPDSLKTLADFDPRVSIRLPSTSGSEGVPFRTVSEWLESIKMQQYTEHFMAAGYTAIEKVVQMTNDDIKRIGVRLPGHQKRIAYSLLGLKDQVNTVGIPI
The target is the same in assay [15]. To be noted: at 1 µM.
For assay [16], the target named is T2, Ephrin type-A receptor 3 (Homo sapiens) (UniProt P29320).
T2 sequence (whole entry): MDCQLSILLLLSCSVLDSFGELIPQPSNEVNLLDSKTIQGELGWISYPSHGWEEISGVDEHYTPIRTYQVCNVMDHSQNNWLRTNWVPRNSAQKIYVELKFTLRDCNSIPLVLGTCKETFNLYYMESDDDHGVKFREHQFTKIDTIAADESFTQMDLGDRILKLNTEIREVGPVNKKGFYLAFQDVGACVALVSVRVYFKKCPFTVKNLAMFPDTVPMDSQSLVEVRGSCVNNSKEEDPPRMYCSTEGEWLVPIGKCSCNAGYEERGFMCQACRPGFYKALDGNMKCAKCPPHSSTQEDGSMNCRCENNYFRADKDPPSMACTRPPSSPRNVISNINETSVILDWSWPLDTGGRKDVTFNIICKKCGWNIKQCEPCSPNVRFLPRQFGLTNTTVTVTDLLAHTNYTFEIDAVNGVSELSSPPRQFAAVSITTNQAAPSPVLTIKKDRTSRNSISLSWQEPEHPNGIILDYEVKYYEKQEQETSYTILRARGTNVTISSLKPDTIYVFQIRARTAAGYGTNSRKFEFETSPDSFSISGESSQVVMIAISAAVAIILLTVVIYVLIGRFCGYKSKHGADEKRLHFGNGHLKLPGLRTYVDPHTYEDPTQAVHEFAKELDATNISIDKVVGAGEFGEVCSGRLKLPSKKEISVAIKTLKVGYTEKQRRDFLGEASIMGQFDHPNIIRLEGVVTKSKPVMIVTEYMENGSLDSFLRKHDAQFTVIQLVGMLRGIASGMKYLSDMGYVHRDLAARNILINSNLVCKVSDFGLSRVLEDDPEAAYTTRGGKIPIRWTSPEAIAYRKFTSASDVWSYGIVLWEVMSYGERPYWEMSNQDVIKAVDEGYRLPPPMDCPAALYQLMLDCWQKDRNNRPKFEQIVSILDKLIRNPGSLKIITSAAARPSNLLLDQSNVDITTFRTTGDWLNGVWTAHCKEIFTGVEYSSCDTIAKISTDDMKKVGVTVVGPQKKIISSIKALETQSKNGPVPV
The settings on record: at 0.1 µM.

In assay [17] the target is T2, Ephrin type-A receptor 3 (Homo sapiens). To be noted: at 1 µM.
The target of assay [18] is Ephrin type-A receptor 4 (Homo sapiens) (UniProt P54764). To be noted: at 0.1 µM.
Sequence of Ephrin type-A receptor 4 (Homo sapiens) (P54764 whole entry): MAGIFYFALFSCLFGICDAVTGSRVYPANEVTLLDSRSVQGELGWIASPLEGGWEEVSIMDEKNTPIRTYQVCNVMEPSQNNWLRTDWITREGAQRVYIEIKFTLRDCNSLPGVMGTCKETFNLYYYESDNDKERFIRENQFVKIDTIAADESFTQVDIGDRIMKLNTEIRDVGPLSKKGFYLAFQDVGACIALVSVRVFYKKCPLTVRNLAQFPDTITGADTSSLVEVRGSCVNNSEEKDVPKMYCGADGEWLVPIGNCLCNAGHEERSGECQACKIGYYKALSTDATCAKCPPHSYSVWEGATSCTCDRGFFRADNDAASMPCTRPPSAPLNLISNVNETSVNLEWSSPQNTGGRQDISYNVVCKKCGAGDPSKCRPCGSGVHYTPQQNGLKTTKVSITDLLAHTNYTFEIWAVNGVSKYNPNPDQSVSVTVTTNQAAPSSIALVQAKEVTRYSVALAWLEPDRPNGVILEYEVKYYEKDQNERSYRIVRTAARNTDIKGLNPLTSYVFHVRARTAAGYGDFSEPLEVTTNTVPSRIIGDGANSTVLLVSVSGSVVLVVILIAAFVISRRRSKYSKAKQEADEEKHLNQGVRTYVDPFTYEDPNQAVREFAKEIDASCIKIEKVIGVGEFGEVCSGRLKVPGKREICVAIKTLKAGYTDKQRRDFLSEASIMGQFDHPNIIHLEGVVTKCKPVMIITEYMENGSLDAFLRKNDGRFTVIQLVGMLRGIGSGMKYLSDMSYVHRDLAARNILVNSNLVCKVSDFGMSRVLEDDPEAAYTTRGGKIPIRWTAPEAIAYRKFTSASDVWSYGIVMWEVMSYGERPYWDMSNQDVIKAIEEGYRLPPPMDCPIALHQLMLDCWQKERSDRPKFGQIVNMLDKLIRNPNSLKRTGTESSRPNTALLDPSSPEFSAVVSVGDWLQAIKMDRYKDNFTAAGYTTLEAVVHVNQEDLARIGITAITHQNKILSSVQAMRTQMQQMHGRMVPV
For assay [19] the target is unchanged. The settings on record: at 1 µM.
Assay [20] deals with T3, Ephrin type-B receptor 2 (Homo sapiens) (UniProt P29323).
T3 sequence (whole entry): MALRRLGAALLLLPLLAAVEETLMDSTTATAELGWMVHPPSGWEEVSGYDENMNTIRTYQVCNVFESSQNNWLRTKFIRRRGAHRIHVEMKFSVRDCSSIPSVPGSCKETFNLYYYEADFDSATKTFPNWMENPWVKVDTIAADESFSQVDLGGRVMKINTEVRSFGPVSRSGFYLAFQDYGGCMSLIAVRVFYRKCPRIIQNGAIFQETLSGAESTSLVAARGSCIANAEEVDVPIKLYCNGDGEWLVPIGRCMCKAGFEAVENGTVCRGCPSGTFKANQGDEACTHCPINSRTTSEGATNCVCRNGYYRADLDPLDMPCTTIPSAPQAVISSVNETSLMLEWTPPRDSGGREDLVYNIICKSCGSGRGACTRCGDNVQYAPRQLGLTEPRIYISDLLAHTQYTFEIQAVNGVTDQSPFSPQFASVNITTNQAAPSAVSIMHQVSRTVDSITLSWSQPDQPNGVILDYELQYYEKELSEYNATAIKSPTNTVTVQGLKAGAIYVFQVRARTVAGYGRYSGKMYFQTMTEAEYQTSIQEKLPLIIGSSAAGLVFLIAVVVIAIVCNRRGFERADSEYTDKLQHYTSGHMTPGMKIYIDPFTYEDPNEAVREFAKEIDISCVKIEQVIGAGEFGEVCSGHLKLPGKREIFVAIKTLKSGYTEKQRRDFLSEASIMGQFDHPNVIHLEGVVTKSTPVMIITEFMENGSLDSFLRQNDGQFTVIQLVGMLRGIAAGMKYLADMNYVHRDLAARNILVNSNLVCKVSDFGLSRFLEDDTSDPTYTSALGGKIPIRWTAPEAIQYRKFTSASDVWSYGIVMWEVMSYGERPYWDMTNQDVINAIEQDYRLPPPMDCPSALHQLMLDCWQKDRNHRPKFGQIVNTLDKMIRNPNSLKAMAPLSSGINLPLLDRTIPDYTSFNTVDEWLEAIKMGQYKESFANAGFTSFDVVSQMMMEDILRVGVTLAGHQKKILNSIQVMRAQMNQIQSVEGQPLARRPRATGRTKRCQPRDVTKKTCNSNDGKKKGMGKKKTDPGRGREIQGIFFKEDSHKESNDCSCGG
To be noted: at 0.1 µM.

Molecules are shown by their SMILES.

Sequence of Tyrosine-protein kinase CSK (Homo sapiens) (P41240 2-450 limits assumed): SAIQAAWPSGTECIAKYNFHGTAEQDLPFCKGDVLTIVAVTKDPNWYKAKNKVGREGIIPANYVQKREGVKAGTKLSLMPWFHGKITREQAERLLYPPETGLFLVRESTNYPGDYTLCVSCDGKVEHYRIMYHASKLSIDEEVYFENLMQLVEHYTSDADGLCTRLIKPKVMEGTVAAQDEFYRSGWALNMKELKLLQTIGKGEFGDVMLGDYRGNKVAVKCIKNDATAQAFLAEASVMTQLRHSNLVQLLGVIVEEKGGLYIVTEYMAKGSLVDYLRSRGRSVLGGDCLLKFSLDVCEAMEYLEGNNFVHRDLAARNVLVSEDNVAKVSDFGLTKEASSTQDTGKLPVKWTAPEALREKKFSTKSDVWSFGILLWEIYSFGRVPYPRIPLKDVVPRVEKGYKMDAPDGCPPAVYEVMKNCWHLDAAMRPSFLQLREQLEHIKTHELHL

A word on the inhibition: it is the relative decrease from the control value, in per cent. Turning to `CCN(CC)Cc1ccc(Nc2nccc(-c3cnn4ncccc34)n2)cc1`, the inhibition in assay [1] is 8.18%; in assay [2], 1.64%; in assay [3] it was 4.24%; in [4], -1.99%; in [5] it was -1.76%; in assay [6], -0.85%. Moreover, the inhibition in assay [7] is -1.39%; in [8], 1.51%; in [9] it was 1.54%; in assay [10] it was 0.54%; in assay [11], 1.33%; in assay [12], 0.05%. Further, the inhibition in assay [13] was 4.64%; in [14], -3.31%; in assay [15], -5.2%; in assay [16] it was -1.76%; in assay [17] it was 0.69%; in [18] it was 6.79%. For the same compound, the results for the inhibition in [19] and in assay [20] were 15.2% and 8.25%, respectively.
Take `COc1cc2ncn(-c3cc(OCCc4ccccc4)c(C(N)=O)s3)c2cc1OC`: the inhibition stood at 2.94% in assay [1]; 0.75% in assay [2]; 2.48% in assay [3]; 7.08% in assay [4]; 7.65% in assay [5]; 2.45% in assay [6]. In addition, the inhibition in assay [7] stood at 9.43%; in assay [8], 0.8%; in [9] it was 0.3%; in assay [10], 0.19%; in assay [11], 0.49%; in assay [12], 0.55%. The inhibition was found to be 4.9% in [13]; 1.97% in assay [14]; 0.66% in assay [15]; 3.06% in assay [16]; 4.07% in assay [17]; 4.63% in [18]. The inhibition in [19] was found to be 3.61%; in assay [20], 3.87%.
For the compound `Cc1ccc(C(=O)NC(C)C)cc1-c1ccc(C(=O)NCC2CC2)cc1`, the inhibition in assay [2] is -0.36%; in assay [3], 0.09%; in assay [4] it was 0.3%; in assay [5], 1.34%; in assay [6], -1.62%; in [7], -1.21%. Moreover, the inhibition was -0.86% in assay [8]; -2.64% in assay [9]; -0.77% in assay [10]; -3.61% in assay [11]; -2.78% in [12]; -0.98% in assay [13]. The inhibition in assay [14] was -1.78%; in assay [15], -2.07%; in [16], -7.27%; in [17], -6.99%; in [18], -6.17%; in assay [19], -6.72%. Also, in assay [20], the inhibition was -9.67%.
Regarding `O=C(NCC1CC1)c1ccc(-c2cccc(C(=O)NC3CC3)c2)cc1`, the inhibition was -3.57% in [1]; 4.92% in assay [2]; 7.61% in assay [3]; 1.39% in [4]; 0.85% in assay [5]; 2.42% in [6]. The inhibition is -2.6% in assay [7]; -0.16% in [8]; -2.26% in [9]; 0.88% in [10]; -1.31% in assay [11]; -1.91% in assay [12]. Moreover, the inhibition in assay [13] was found to be 3.8%; in [14], 2.47%; in assay [15], 1.67%; in [16] it was 2.75%; in assay [17] it was 4.67%; in [18], 4.89%. The inhibition in assay [19] is -0.51%; in assay [20] it was 6.78%.
As for `CN(C)CCCNc1nccc(-c2c(-c3ccc(F)cc3)nn3cc(C(F)(F)F)ccc23)n1`, the inhibition in [1] is -0.64%; in [2] it was 5.29%; in assay [3] it was 11.1%; in assay [4] it was -2.27%; in assay [5], 1.24%; in assay [6], 0.77%. The inhibition in assay [7] was 2.36%; in assay [8], 1.57%; in assay [9], -2.56%; in assay [10] it was 1.53%; in assay [11], -0.54%; in assay [12], 0.09%. The inhibition is 1.55% in assay [13]; -2.91% in assay [14]; -2.04% in assay [15]; 0.03% in assay [16]; 1.47% in [17]; 7% in assay [18]. The inhibition in [19] was found to be 9%; in assay [20], 8.88%.
Regarding `COc1ccc2cc(-c3c(-c4ccncc4)nc(-c4ccc(S(C)(=O)=O)cc4C)n3C)ccc2c1`, the inhibition in assay [1] was 7.9%; in assay [2] it was -1.21%; in assay [3], -5.12%; in [4], 0.26%; in [5], 6.12%; in assay [6], 1.94%. Moreover, the inhibition was found to be 10.5% in assay [7]; 2.4% in assay [8]; 10.6% in assay [9]; 1.37% in [10]; 3.3% in [11]; 1.66% in assay [12]. Moreover, the inhibition in assay [13] was determined as 2.57%; in assay [14], 0.22%; in assay [15], 0.86%; in assay [16], 4.84%; in [17] it was 3.83%; in assay [18] it was 9.07%. Moreover, the results for the inhibition in assay [19] and in assay [20] were 17.6% and 4.7%, respectively.
